Data on 38 compounds can be found in PubChem BioAssay (NCATS).

Test [1] in a line: qHTS of Trypanosoma Brucei Inhibitors: LOPAC Validation (AID 624147). Also: 0% is about no effect. Particulars: purified enzyme assay, luminescence, 45 min; series mostly up to 57.5 µM. A digest of the protocol: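 Assay buffer: 50 mM TEA pH 7.2, 100 mM KCl, 10 mM MgCl2, 0.05% BSA, 0.01% Tween-20. Pyruvate kinase from T. brucei plus substrate met compound, then ADP (130 uM final). Luminescence was read post 45 min RT.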

Test [2] deals with Glucagon-like peptide 1 receptor (Homo sapiens) (UniProt P43220). Kind of test: qHTS of GLP-1 Receptor Agonists: LOPAC Validation (AID 624148).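 Also: 0% is about no effect; higher luminescence signal means agonism.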 The note with it: GLP-1R agonist cell assay; series mostly up to 46.1 µM. The method, boiled down: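 HEK293 cells stably co-expressing a cAMP-responsive luciferase reporter and a hypersensitive GLP-1R were plated 12 h at 37 °C and exposed to compounds for 4-6 hr at 37 °C, 5% CO2. Luminescence was read 12 min after adding detection reagent.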
(In general: Quantitative high-throughput screening tests each substance at several concentrations.)

Test [3] in a line: qHTS of Nrf2 Activators: LOPAC Validation (AID 624149). Also: potency is read from the fitted curve at half-maximal effect. As to activation: 0% is about no effect. Particulars: Nrf2/ARE reporter cell assay; series mostly up to 46.1 µM. A digest of the protocol:
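AREc32 cells carrying an ARE-driven firefly luciferase were grown overnight in OPTI-MEM with 5% FBS, then exposed to compounds for 24 hr at 37 deg C. Luciferase signal was read after 30 min with Steady-Glo at RT.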

Test [4] in a line: HTS Assay for Allosteric Antagonists of the Human D2 Dopamine Receptor: Hit Validation in HTRF (AID 624455). Also: potency is read from the fitted curve at half-maximal effect.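 Also: stable D1 dopamine receptor cell line scored for blocking the D1 response.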 The note with it: Cells stably expressing D1 dopamine receptor, inhibition mode; series mostly up to 46.1 µM. A digest of the protocol: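 Hits were examined in an HTRF assay using cells stably expressing the D1 dopamine receptor, scoring inhibition of the D1-mediated response. The preceding primary screen tracked calcium flux after an EC80 dopamine addition in force-coupled, inducible Hek293 Trex D2 cells.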
For orientation: Time-resolved FRET reads energy transfer from a long-lived donor to a nearby acceptor.

A short description of test [5]: qHTS assay for small molecule agonists of the antioxidant response element (ARE) signaling pathway (AID 651741; active = well fitted activation curve with a large enough effect in the signal ratio; the % refers to the signal ratio; also: potency is read from the fitted curve at half-maximal effect; as to activation: % of control where 0% means no effect). The note with it: HepG2 ARE-bla reporter, beta-lactamase FRET ratio, 16 h; series mostly up to 96 µM. A digest of the protocol: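 ARE-bla HepG2 cells (beta-lactamase reporter under ARE control) were plated at 2,000 cells/well, preincubated 5 h at 37 C/5% CO2, then treated with DMSO-dissolved compounds for 16 h at 37 C; LiveBLAzer B/G FRET substrate added, fluorescence read after 2 h at room temperature.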

Test [6] concerns the target Glutaminase kidney isoform, mitochondrial (Homo sapiens) (UniProt O94925). Put plainly: qHTS for Inhibitors of Glutaminase (GLS): LOPAC Validation (AID 624146). Also: nearly all actives have a fitted effect of over 60% in size. Also: potency is read from the fitted curve at half-maximal effect. Particulars: glutaminase enzyme activity inhibition; series mostly up to 46.1 µM. A digest of the protocol: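 Assay buffer: 45 mM KH2PO4 pH 8.2, 0.02% Tween-20. hKGA acts on L-glutamine (1 mM solution added); product glutamate is reported by an oxidase/peroxidase Amplex Red coupling, with fluorescence taken at baseline and 30 min.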

Test [7] can be described thus: qHTS assay for small molecule activators of the nuclear factor-kappa B (NF-kB) signaling pathway (AID 651749; active = well fitted activation curve with a large enough effect in the signal ratio; the % refers to the signal ratio; also: % of control where 0% means no effect). The note with it: NF-kB-bla ME-180 cells, beta-lactamase FRET ratio, 16 h; stronger effect = higher value. The method, boiled down:
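ME-180 cells stably carrying a beta-lactamase reporter under an NF-kB response element were exposed to compound or DMSO vehicle for 16 hr at 37C, 5% CO2. Pathway activation was read by FRET, since reporter expression disrupts FRET.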

Test [8] can be described thus: qHTS assay for small molecule activators of the p53 signaling pathway (AID 651743; active = well fitted activation curve with a large enough effect in the signal ratio, not every such curve was filed as active; the % refers to the signal ratio; also: % of control where 0% means no effect). Particulars: HCT-116 p53RE-bla, beta-lactamase FRET ratio, 16 h; activation: stronger effect = higher value. A digest of the protocol:
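p53RE-bla HCT-116 cells with a stably integrated beta-lactamase reporter under p53 response elements were plated, rested 5 hours at 37 C/5% CO2, then exposed to compounds in DMSO for 16 hours at 37 C. LiveBLAzer B/G FRET substrate was read after 2 hours at room temperature.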

Unmarked numbers belong to inactive results. Records with an inconclusive call do not appear. The source made the active and inactive calls. Unless noted, calls follow the shape of the dose curve; as a rule, active = well fitted curve in the direction sought with a large enough effect; inconclusive = small, poorly fitted or top-dose-only effect, or another doubt; inactive = no such curve, though single readings can be large; an effect the other way counts as inactive or inconclusive.

Sequence of Glucagon-like peptide 1 receptor (Homo sapiens) (P43220 whole entry, looked up): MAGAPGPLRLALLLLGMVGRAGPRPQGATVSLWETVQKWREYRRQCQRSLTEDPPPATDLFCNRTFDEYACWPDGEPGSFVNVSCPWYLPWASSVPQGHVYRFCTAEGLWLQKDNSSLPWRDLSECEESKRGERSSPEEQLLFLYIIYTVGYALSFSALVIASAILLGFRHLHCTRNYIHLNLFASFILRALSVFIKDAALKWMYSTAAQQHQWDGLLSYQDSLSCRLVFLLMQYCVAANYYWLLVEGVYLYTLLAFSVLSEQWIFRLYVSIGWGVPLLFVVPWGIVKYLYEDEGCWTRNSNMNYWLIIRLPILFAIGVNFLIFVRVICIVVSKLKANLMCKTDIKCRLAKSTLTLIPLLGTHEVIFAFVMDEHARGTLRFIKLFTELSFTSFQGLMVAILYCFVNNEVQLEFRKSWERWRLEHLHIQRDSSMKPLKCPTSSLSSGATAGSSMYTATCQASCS
Sequence of Glutaminase kidney isoform, mitochondrial (Homo sapiens) (O94925 whole entry, looked up, canonical isoform): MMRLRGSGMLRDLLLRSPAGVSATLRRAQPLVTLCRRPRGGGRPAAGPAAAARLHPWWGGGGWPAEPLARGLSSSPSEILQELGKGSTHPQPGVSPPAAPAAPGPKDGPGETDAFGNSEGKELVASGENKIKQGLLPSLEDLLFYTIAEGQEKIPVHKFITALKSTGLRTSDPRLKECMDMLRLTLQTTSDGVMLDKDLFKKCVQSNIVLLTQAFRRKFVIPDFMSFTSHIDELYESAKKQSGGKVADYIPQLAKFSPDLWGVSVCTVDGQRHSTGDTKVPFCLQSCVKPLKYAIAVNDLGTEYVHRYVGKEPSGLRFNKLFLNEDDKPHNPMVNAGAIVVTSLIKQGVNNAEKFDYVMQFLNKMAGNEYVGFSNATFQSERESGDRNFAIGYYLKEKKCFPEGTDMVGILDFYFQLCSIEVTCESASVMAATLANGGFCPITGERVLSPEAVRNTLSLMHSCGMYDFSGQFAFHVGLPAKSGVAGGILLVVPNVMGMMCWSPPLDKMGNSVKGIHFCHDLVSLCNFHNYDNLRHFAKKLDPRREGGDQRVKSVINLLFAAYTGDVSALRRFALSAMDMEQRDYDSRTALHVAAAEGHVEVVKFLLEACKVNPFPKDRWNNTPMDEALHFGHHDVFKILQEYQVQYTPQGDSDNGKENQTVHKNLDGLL

For `O=S1(=O)N(CCN2CC=C(c3c[nH]c4cc(F)ccc34)CC2)c2cccc3c2N1CCC3`, the Potency entry in test [1], in test [3] and in test [4] was “inactive” each time. The outcome in test [2] was inactive.
Regarding `Cc1c2ccncc2c(C)c2c1[nH]c1ccccc12`, the Potency result in test [1], in test [3] and in test [4] was “inactive” each time. In test [2], the call was inactive.
`CCCN(CCC)CCc1ccc(O)c(O)c1`: the Potency result in test [1] and in test [3] was “inactive” each time. The outcome in test [2] was inactive. Besides, the Potency in test [4] was 0.092 µM (active).
In the case of `CCCN1CC[C@@H]2c3cc(O)ccc3CC[C@@H]21`, the Potency result in test [1] and in test [3] was “inactive” in each case. Further, the compound was classed as inactive in test [2].
Turning to `C[C@@H]1[C@@H]2Cc3ccc(O)cc3[C@@]1(C)CCN2CC1CC1`, in test [1], the Potency entry is “inactive”.
Take `C[C@H](N)CN1CCc2ccc(Br)cc21`: the Potency entry in test [1], in test [3] and in test [4] was “inactive” each time. Besides, the compound was classed as inactive in test [2].
Turning to `CC(C)Nc1ccc(Nc2ccccc2)cc1`, the Potency in test [5] is 47.3 µM (active).
For `CN(N=O)c1cc(O)ccc1O`, the Potency in test [6] is 1.78 µM (active). The call in test [2] was inactive. In addition, the Potency entry in test [3] and in test [4] was “inactive” in each case.
As for `NC(=O)CI`, the Potency result in test [6], in test [3] and in test [4] was “inactive” in each case. The compound was called inactive in test [2].
With `CC(C)(C)c1cc(C=C(C#N)C#N)cc(C(C)(C)C)c1O`, the Potency in test [6] was 12.6 µM (active). Moreover, in test [2], the call was inactive. Further, the Potency result in test [3] and in test [4] was “inactive” each time.
For the compound `NC(Cc1ccc(N(CCCl)CCCl)cc1)C(=O)O` (stereo unspecified), the Potency entry in test [1], in test [3] and in test [4] was “inactive” each time. Also, in test [2], the result was inactive.
On to `O=[N+]([O-])C(Br)(CO)CO`, for which the Potency in test [5] was 54.5 µM (active). For the same compound, the activation in test [7] was -3.37%.
In the case of `CC(=O)c1c(O)c(C)c(O)c(Cc2c(O)c3c(c(C(=O)/C=C/c4ccccc4)c2O)OC(C)(C)C=C3)c1O`, the Potency result in test [1], in test [3] and in test [4] was “inactive” throughout. Also, the outcome in test [2] was inactive.
In the case of `C=CCN1CCC23c4c5ccc(O)c4O[C@H]2C(=O)CC[C@@]3(O)C1C5` (stereo partly specified), the Potency result in test [1], in test [3] and in test [4] was “inactive” throughout. Besides, the result in test [2] was inactive.
For the compound `O=C(O)c1cc[c]([Hg][Cl])cc1`, the Potency is 3.55 µM (active) in test [6] and 30.6 µM (active) in test [5]. Besides, the compound was called inactive in test [2]. Also, the Potency result in test [4] is “inactive”. Moreover, the activation in test [8] was 10.2%; in test [7], 4.33%.
For `CCCCCCCCCCCCCC(=O)O[C@@H]1[C@@H](C)[C@@]2(O)[C@@H](C=C(CO)C[C@@]3(O)C(=O)C(C)=C[C@@H]23)C2C(C)(C)[C@@]21OC(C)=O` (stereo partly specified), the Potency entry in test [1] and in test [3] was “inactive” throughout. Also, the compound was classed as inactive in test [2].
As for `O=C1C[C@@H]2OCC=C3CN4CC[C@]56c7ccccc7N1[C@H]5[C@H]2[C@H]3C[C@H]46`, the Potency result in test [5] was “inactive”. Also, the activation is -1.99% in test [8] and -1.87% in test [7].
On to `C#CCN1CC(=O)N(COC(=O)C2C(C=C(C)C)C2(C)C)C1=O` (stereo unspecified), for which the activation is -4.17% in test [8] and 1.36% in test [7].
As for `O=[N+]([O-])c1ccc2nc(N3CCNCC3)ccc2c1`, the Potency result in test [1], in test [3] and in test [4] was “inactive” each time. Also, in test [2], the outcome was inactive.
`C[Se]C[C@H](N)C(=O)O`: the Potency entry in test [6], in test [3] and in test [4] was “inactive” each time. In test [2], the call was inactive.
Consider `Cc1[nH]c2ccc(O)cc2c1CCN`, for which the Potency entry in test [1], in test [3] and in test [4] was “inactive” in each case. Moreover, in test [2], the compound was classed as inactive.
Regarding `O=[N+]([O-])/C=C/c1ccc2c(c1)OCO2`, in test [6], the Potency was 12.6 µM (active). The call in test [2] was inactive. Further, the Potency entry in test [3] and in test [4] was “inactive” in each case.
For `O=C1C=CC(=O)C=C1`, the Potency entry in test [6], in test [3] and in test [4] was “inactive” in each case. In addition, the outcome in test [2] was inactive. Moreover, the Potency in test [5] is 47.3 µM (active). For the same compound, in test [7], the activation is -1.25%.
On to `CCCN(CCC)[C@H]1CCc2c(F)ccc(O)c2C1`, for which the Potency result in test [1] and in test [3] was “inactive” each time. The compound was called inactive in test [2]. Further, the Potency in test [4] is 7.31 µM (active).
With `COc1ccc2[nH]cc(CCN)c2c1`, the Potency result in test [1] and in test [3] was “inactive” in each case. Besides, the result in test [2] was inactive.
As to `COc1ccc2[nH]c3c(c2c1)CCNC3`, the Potency result in test [1], in test [3] and in test [4] was “inactive” each time. Further, the call in test [2] was inactive.
Take `COC1=CC(=O)O[C@@H](/C=C/c2ccccc2)C1`: the Potency in test [5] is 5.31 µM (active). Further, the activation in test [8] was -5.52%; in test [7], -0.734%.
With `NC(N)=NOCC[C@H](N)C(=O)O`, the Potency result in test [1], in test [3] and in test [4] was “inactive” in each case. The compound was called inactive in test [2].
Take `Oc1ccc2c3c1O[C@H]1c4[nH]c5ccccc5c4C[C@@]4(O)C(C2)N(CC2CC2)CCC314` (stereo partly specified): the Potency entry in test [1], in test [3] and in test [4] was “inactive” each time. For the same compound, the call in test [2] was inactive.
Take `NNC(=O)c1ccc(O)cc1`: the Potency result in test [1], in test [3] and in test [4] was “inactive” each time. For the same compound, the compound was classed as inactive in test [2].
`COc1ccc2c(c1OC)C(=O)OC2C1c2cc3c(cc2CCN1C)OCO3` (stereo unspecified): in test [5], the Potency entry was “inactive”. In addition, in test [8], the activation was -5.72%.
Turning to `N#C/C(=C/c1ccc(O)c(O)c1)C(N)=S`, the Potency result in test [1], in test [3] and in test [4] was “inactive” each time. For the same compound, the outcome in test [2] was inactive.
Regarding `C=CCN1CCc2cccc3c2[C@H]1Cc1ccc(O)c(O)c1-3`, the Potency in test [6] is 0.891 µM (active); in test [4], 0.0517 µM (active). In addition, in test [2], the compound was called inactive. Also, in test [3], the Potency result was “inactive”.
Consider `C[N+]1(C)CCOC(O)(c2ccc(-c3ccc(C4(O)C[N+](C)(C)CCO4)cc3)cc2)C1` (stereo unspecified), for which the Potency entry in test [1], in test [3] and in test [4] was “inactive” in each case. Besides, the result in test [2] was inactive.
For `NC(N)=Nc1ccc2[nH]c3c(c2c1)C[C@@]1(O)[C@H]2Cc4ccc(O)c5c4[C@@]1(CCN2CC1CC1)[C@H]3O5`, the Potency entry in test [1] and in test [4] was “inactive” throughout. The Potency in test [3] is 2.91 µM (active).
Take `CC(C)[C@@]1(NC(=O)[C@@H]2C[C@@H]3c4cccc5[nH]cc(c45)C[C@H]3N(C)C2)O[C@@]2(O)[C@@H]3CCCN3C(=O)[C@H](Cc3ccccc3)N2C1=O`: the Potency result in test [1] and in test [3] was “inactive” in each case. The result in test [2] was inactive. Also, in test [4], the Potency is 0.0517 µM (active).
For the compound `CCCN(CCC)[C@@H]1CCc2cccc(O)c2C1`, the Potency result in test [1] and in test [3] was “inactive” in each case. In addition, the call in test [2] was inactive.
For the compound `CN1CCc2cc(O)cc3c2[C@H]1Cc1ccc(O)c(O)c1-3`, the Potency in test [6] is 2.24 µM (active). Further, the compound was called inactive in test [2]. Moreover, in test [3], the Potency result was “inactive”.
